# Assay outcomes (PubChem BioAssay)
# Pf gametocyte = kills late stage P. falciparum gametocytes; P. falciparum stage V gametocytes, ATP luminescence, 24 h; inhibition, % at 10.9 µM; 0.065% of 150,000 active;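 active means inhibition above the mean plus 3 SD of compounds within the control limits, set per campaign, cut at about 38% in these data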
# Mcl1 Noxa PPI = disrupts binding of human Mcl-1 to Noxa peptide; Q07820; 1.5% of 220,000 active; AID 1022; inhibition, % at 21.7 µM; TR-FRET Mcl-1/Noxa peptide binding, 2 h;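 active means compounds that cut the protein-peptide binding signal by more than 50% relative to plate controls in a single-dose test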;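 further: His-tagged Mcl-1 with rhodamine Noxa BH3 peptide and terbium anti-His antibody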
# Target sequence (Q07820 whole entry, looked up): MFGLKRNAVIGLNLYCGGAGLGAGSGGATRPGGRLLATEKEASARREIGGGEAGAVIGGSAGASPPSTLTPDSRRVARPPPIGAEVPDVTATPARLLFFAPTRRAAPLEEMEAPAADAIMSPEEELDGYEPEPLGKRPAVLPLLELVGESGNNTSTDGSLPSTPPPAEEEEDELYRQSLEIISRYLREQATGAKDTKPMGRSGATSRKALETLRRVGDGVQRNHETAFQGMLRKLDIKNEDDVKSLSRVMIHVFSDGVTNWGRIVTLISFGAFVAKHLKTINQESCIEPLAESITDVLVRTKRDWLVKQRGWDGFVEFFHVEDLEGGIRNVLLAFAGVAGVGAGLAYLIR
# Bim-Mcl-1 = inhibitors of Bim-Mcl-1 interaction, human. Q07820. Bead-based flow cytometry, Bim peptide-Mcl-1 binding. inhibition, % at 10 µM. 0.1% of 190,000 active; in the data active means inhibition above about 40%
# Mcl1-Bid inh = Mcl-1/Bid interaction inhibition; Q07820; TR-FRET Mcl-1/Bid-Dy647 peptide binding, 1536-well; inhibition, % at 21.7 µM; 0.97% of 220,000 active; AID 1021;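 active means compounds that cut the binding signal by more than half at the single screening dose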;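 further: His-tagged Mcl-1 with europium anti-His antibody binding Bid BH3 peptide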
# eIF4E-4G inh = blocks eIF4E binding to eIF4G; inhibition, % at 21.7 µM; TR-FRET eIF4E-eIF4GI(517-606) binding, 2 h; AID 782; 0.37% of 220,000 active; P63073+Q04637;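 active means inhibition above about 30%, limit read from the data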
# 14-3-3 Bad inh = disrupts binding of bovine 14-3-3 zeta to phospho-Bad peptide. P63103. TR-FRET 14-3-3zeta/Dy647-pBad peptide displacement, 1 h. inhibition, % at 21.7 µM. 0.71% of 220,000 active. AID 781;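 active means inhibition above about 70%, limit read from the data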
# Target sequence (P63103 whole entry, looked up): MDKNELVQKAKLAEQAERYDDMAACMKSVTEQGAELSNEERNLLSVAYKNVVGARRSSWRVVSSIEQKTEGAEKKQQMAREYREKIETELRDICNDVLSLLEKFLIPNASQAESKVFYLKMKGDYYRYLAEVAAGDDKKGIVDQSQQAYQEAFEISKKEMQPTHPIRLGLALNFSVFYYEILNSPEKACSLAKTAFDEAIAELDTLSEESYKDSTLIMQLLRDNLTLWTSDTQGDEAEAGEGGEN
# A number is an active result; - = inactive; . = no result given; [ ] = dose if it differs, or a comment. This is a sample that favours compounds with a hit; in the whole collection about 2.7% have one here.
SMILES,Pf gametocyte,Mcl1 Noxa PPI,Bim-Mcl-1,Mcl1-Bid inh,eIF4E-4G inh,14-3-3 Bad inh
CCOC(=O)c1cc(-c2ccco2)nc2c1c(C)nn2CCC#N,-,-,-,-,-,-
O=C(Nc1ncc(Br)s1)C(Cc1ccccc1)n1cccc1 (configuration not stated),.,-,-,-,-,-
Cc1c(C(=O)N2CCOCC2)sc(NC(=O)Cc2ccccc2)c1C#N,-,-,-,-,-,-
CCOC(=O)C1=C(O)/C(=C\c2ccc(CNC(=O)C(=O)Nc3ccccc3)o2)N=C1C,.,96,-,-,-,-
COCCCn1c(C)nnc1SCC(=O)Nc1ccc(C(C)=O)cc1,-,.,.,.,.,.
CNc1ccc(Br)cc(C(=O)/C=C/c2cc(OC)ccc2OC)c1=O,-,87,-,-,-,-
C#CCOCCOCCOCCNc1nc(N2CCN(C(=O)[C@H](CCCCN)n3cc([C@@H](N)C(C)CC)nn3)CC2)nc(N2CCN(C(=O)[C@H](CCCCN)n3cc([C@@H](N)CO)nn3)CC2)n1 (some centres not stated),.,-,-,88,-,-
CN(C)C(=O)C1C2NC(=S)N(c3cccc(Cl)c3)C1(C)Oc1ccc(Cl)cc12 (configuration not stated),-,-,-,-,-,-
COc1cccc(NC(=O)C(NCC(C)(C)CN(C)C)c2ccccc2)c1 (configuration not stated),.,-,-,-,-,70
Cc1cc(=O)n2[nH]c(N)c(N=Nc3ccccc3)c2n1,.,-,-,-,-,-
COc1ccc(N=c2oc3cc(O)ccc3cc2C(=O)Nc2ccccn2)cc1OC,-,53,-,-,-,-
CC1(C)OC(=O)C(=Cc2ccc(-c3ccc(S(N)(=O)=O)cc3)o2)C(=O)O1,-,-,-,-,-,-
CC(=O)OCCNc1cc(N2CCN(C)CC2)c2noc3c2c1C(=O)c1ccccc1-3,.,-,-,-,-,-
O=C(N/N=C/C=C/c1ccccc1)C1CC1c1ccccc1 (configuration not stated),-,-,-,-,-,-
CCN(CC)C(=O)COC(=O)c1cc(-c2ccc(OC)cc2)nc2ccccc12,.,-,-,97,-,-
Nc1nnc(CC(=O)N/N=C/c2cccc(OCCOc3ccccc3)c2)s1,-,-,-,51.4,-,-
Clc1ccc(N/N=C/c2ccncc2)cc1Cl,.,51,-,-,-,-
CCOC(=O)/C(C#N)=N/Nc1ccc(S(=O)(=O)N2CCc3ccccc32)cc1,-,-,-,-,-,-
CC(C)C(=O)NNC(=O)c1csc(-c2cccs2)n1,-,-,.,-,-,-
O=C(COc1ccccc1[N+](=O)[O-])Nc1ccc(NC(=O)c2cc3ccccc3o2)cc1,-,-,-,-,-,89.6
Nc1ccc2c(c1)COc1ccccc1O2,.,-,-,-,-,-
CN(C)c1ccc(-c2nn3c(-c4ccc(Cl)cc4Cl)nnc3s2)cc1,.,87,-,93,-,-
O=C(COC(=O)C1=COCCO1)NC(=O)c1ccc(OC(F)F)cc1,-,-,-,-,-,-
O=c1oc2cc([N+](=O)[O-])ccc2nc1/C=C(O)/C=C/c1ccccc1,.,72,.,-,-,-
O=C(Cc1ccc([N+](=O)[O-])cc1)NCc1ccccn1,-,69,-,-,-,-
SMILES,Pf gametocyte,Mcl1 Noxa PPI,Bim-Mcl-1,Mcl1-Bid inh,eIF4E-4G inh,14-3-3 Bad inh
O=C(C1=C[C@H](C2CCCCC2)C[C@H](OCc2ccc(CO)cc2)O1)N1CCN(Cc2ccc3c(c2)OCO3)CC1,.,-,-,-,-,-
O=C(N/C(=C/c1ccco1)C(=O)N1CCCCC1)c1cccs1,.,-,-,-,-,-
CCOc1cc(/C=N/N=C2/NC(=O)C(CC(=O)O)S2)ccc1OCc1ccc(Cl)cc1Cl (configuration not stated),.,55,-,-,-,-
COc1cc(/C=N/NC(=O)C(Cc2c[nH]c3ccccc23)NC(=O)OCc2ccccc2)cc([N+](=O)[O-])c1O (configuration not stated),-,81,-,-,-,-
c1ccc(-c2nn3c(Cn4nnc5ccccc54)nnc3s2)nc1,-,55,-,-,-,-
Cc1cccc(OCC(=O)N(C)CCc2ccccn2)c1,-,-,-,57.5,-,71.2
CCCN1C(=O)C2(C(C(=O)c3ccc(C)o3)=C(O)C(=O)N2CCCOC)c2ccccc21 (configuration not stated),-,-,.,-,96,-
Cc1ccc(S(=O)(=O)Nc2cccc(-c3cn4ccsc4n3)c2)cc1,.,-,-,-,-,-
Cc1ccccc1Nc1cc(C)c2c(O)cccc2n1,.,-,-,-,-,-
Cc1ccc(C)c(S(=O)(=O)Nc2ccc(O)c(Sc3ncn[nH]3)c2)c1,-,-,.,-,-,-
COc1cc(/C=C(\C#N)c2nc3c(s2)CCCC3)ccc1O,.,51,-,-,-,-
Cn1cnnc1SCc1ccc(C(=O)O)cc1,-,-,-,-,-,-
COc1ccc(-c2nc(-c3ccccc3)c(-c3cc([N+](=O)[O-])ccc3C)[nH]2)cc1O,.,-,-,-,-,-
Cc1cc(N=Cc2c(O)ccc3ccccc23)no1,-,-,-,-,-,-
CC(C(=O)NCc1ccccn1)c1ccc([N+](=O)[O-])cc1 (configuration not stated),-,-,-,-,-,-
CCCC(c1nnnn1Cc1ccc(OC)cc1)N1CCC(C(N)=O)CC1 (configuration not stated),-,-,-,-,-,75
C=CSc1sc(Cl)c(N2CCOCC2)c1[N+](=O)[O-],-,-,-,-,-,-
Fc1ccc(-n2c(-c3ccc4ccccc4n3)n[nH]c2=S)cc1Cl,-,-,-,-,-,-
O=C(CN1CCCCC1)Nc1ccc(N2CCCCCC2)cc1,-,67,-,-,-,-
CNc1ccc(Br)cc(C(=O)/C=C/c2ccc3c(c2)OCO3)c1=O,.,68,-,-,-,-
Cc1ccccc1C(=O)NC(=S)Nc1sc2c(c1C#N)CCCC2,-,-,-,93,-,-
O=C(CN1CCN(c2ccc(O)cc2)CC1)Nc1cc([N+](=O)[O-])ccc1Cl,-,99,-,-,-,-
O=C(O)CCCNC(=O)c1ccccn1,-,-,-,-,-,-
Cc1cccnc1Nc1nc(-c2ccc(O)c(O)c2)cs1,-,69,-,-,-,-
O=C(N1CCOCC1)N1CCN(S(=O)(=O)N2CCCCC2)CC1,-,-,-,-,-,-
SMILES,Pf gametocyte,Mcl1 Noxa PPI,Bim-Mcl-1,Mcl1-Bid inh,eIF4E-4G inh,14-3-3 Bad inh
CCC(c1nnnn1C(C)(C)C)N1CCN(C2CCCC2)CC1 (configuration not stated),-,-,-,-,-,-
Cc1ccc(-c2nn3c(C)nnc3s2)cc1NC(=O)c1ccc(-c2ccc(Cl)cc2Cl)o1,.,-,-,-,-,86[fluorescence artefact?]
CCOc1ccc(-n2c(SCC(=O)Nc3ccccc3C)n[nH]c2=O)cc1,-,-,-,65.0,-,-
CC(C)(C)C(=O)NC1(C(F)(F)F)NC(=O)N(c2ccc(F)cc2)C1=O (configuration not stated),-,-,-,-,-,-
CCOc1cccc(CNCCO)c1OCc1ccc(Cl)cc1Cl,-,-,-,72,-,-
COc1ccc(/C=N/NC(=O)CN2CCSCC2)c(OC)c1,.,60.2,-,-,-,-
